Records with an inconclusive call do not appear. A call without a number means that no potency is given here. Activity calls are given as the source filed them. Calls follow the shape of the dose curve; as a rule, active = well fitted curve in the direction sought with a large enough effect; inconclusive = small, poorly fitted or top-dose-only effect, or another doubt; inactive = no such curve, though single readings can be large; an effect the other way counts as inactive or inconclusive.
Potency is read from the fitted curve at half-maximal effect.

The first assay relates to WaGa. Briefly: qHTS assay to identify novel small-molecules to repurpose for Merkel cell carcinoma treatment (AID 1296009). Also: nearly all actives have a fitted effect of over 60% in size. The note with it: MCC and control cell lines, CellTiter-Glo viability, 72 h; series mostly up to 46 µM. The essentials:
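Cells exposed to NPC (8-point) and MIPE (11-point) compound dilutions for 72 hr at 37 degree celsius; viability read by CellTiter-Glo luminescence, normalized to no-cell and DMSO in-plate controls.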
Regarding `CNc1nc(Nc2ccc(C(=O)N3CCOCC3)cc2OC)ncc1Cl`, the Potency entry is “inactive”.

Turning to `O=C1C(c2c(O)[nH]c3ccccc23)=Nc2ccccc21`, the Potency result is “inactive”.

Take `COc1cc(Nc2nc3ccccc3nc2NS(=O)(=O)c2ccc(NC(=O)c3ccc(C)c(OC)c3)cc2)cc(OC)c1`: the Potency result was “inactive”.

As for `NS(=O)(=O)c1cc(Cl)c(Cl)c(S(N)(=O)=O)c1`, the Potency result was “inactive”.

For the molecule `CN1C(=O)C(Cc2c[nH]c3ccccc23)NC1=S` (stereo not given), the Potency result was “inactive”.

In the case of `CN1c2ccccc2C(=O)N2CCc3c([nH]c4ccccc34)C21` (stereo not given), the Potency result was “inactive”.

In the case of `CC1CCN(c2cc(N3CCN(C)CC3)ccc2NC(=O)c2cc(C#N)c[nH]2)CC1`, the Potency entry was “inactive”.

Take `COc1ccnc(CS(=O)c2nc3ccc(OC(F)F)cc3[nH]2)c1OC` (stereo not given): the Potency result is “inactive”.

For the molecule `c1cc(OCCN2CCCCC2)cc(-c2n[nH]c3ccc(-c4ncn[nH]4)cc23)c1`, the Potency was 18.7 µM (active).

In the case of `CCOC(=O)[C@H](CCc1ccccc1)N[C@@H](C)C(=O)N1CCCC1C(=O)O` (stereo not given in full), the Potency entry was “inactive”.

For the molecule `Cc1ccccc1-n1c(Cn2nc(-c3cccc(O)c3)c3c(N)ncnc32)nc2cccc(C)c2c1=O`, the Potency is 0.118 µM (active).

On to `CC(C)(OCc1nn(Cc2ccccc2)c2ccccc12)C(=O)O`, for which the Potency result was “inactive”.

Take `Nc1ccc(-c2ccc3ncc4ccc(=O)n(-c5cccc(C(F)(F)F)c5)c4c3c2)cn1`: the Potency is 0.372 µM (active).

For `Cc1ccccc1C(C(=O)NC1CCCCC1)N(C(=O)CNc1ccc(C#N)cc1)c1cccc(F)c1` (stereo not given), the Potency result is “inactive”.

As to `COc1nc(C)cnc1NS(=O)(=O)c1cccnc1-c1ccc(-c2nnco2)cc1`, the Potency result was “inactive”.

`O=C(c1ccc(C(=O)N2CCC(N3CCCC3)CC2)c(Nc2ccccc2)c1)N1CCC(N2CCCC2)CC1`: the Potency result was “inactive”.

On to `CC(=O)N1CCN(c2ccc(OCc3nn(C)c(C)c3-c3cccc4c(CCCOc5cc(C)c(Cl)c(C)c5)c(C(=O)O)n(Cc5cccnc5)c34)cc2)CC1`, for which the Potency is 11.8 µM (active).

With `c1ccc(CNc2nc(N3CCOc4ccccc43)nc3c2CCCC3)cc1`, the Potency entry was “inactive”.

For the molecule `Cn1c(=O)c(-c2c(Cl)cccc2Cl)cc2cnc(Nc3cccc(C(=O)O)c3)nc21`, the Potency entry was “inactive”.

Consider `CCN1C[C@H](C)n2c(c(O)c3c(=O)n(Cc4ccc(F)c(Cl)c4)nc(C(=O)NC)c32)C1=O`, for which the Potency entry is “inactive”.

For `COc1ccc(CCC(=O)Nc2nc3ccc(Cl)cc3s2)cc1OC`, the Potency result was “inactive”.

In the case of `Cc1cc2c(cc1C1(c3ccc(C(=O)O)cn3)CC1)C(C)(C)CCC2(C)C`, the Potency result is “inactive”.

As to `COc1cc2ncnc(Nc3cc(Br)c(O)c(Br)c3)c2cc1OC`, the Potency entry is “inactive”.

As for `CN1CCC(COc2cnc(-c3cccc(Cn4nc(-c5cccc(C#N)c5)ccc4=O)c3)nc2)CC1`, the Potency result is “inactive”.

Take `C[C@@]1(c2cc(-c3cncnc3)c(F)cc2F)CCSC(N)=N1`: the Potency entry is “inactive”.

On to `C[C@H](c1ccc(F)cc1CCCC(=O)O)N(c1cc(F)ccc1F)S(=O)(=O)c1ccc(Cl)cc1`, for which the Potency entry was “inactive”.

`COc1ccc(-c2cc(=O)c3c(O)cc(O[C@@H]4O[C@H](CO[C@@H]5O[C@@H](C)[C@H](O)[C@@H](O)[C@@H]5O)[C@@H](O)[C@H](O)[C@@H]4O)cc3o2)cc1O`: the Potency entry was “inactive”.

Regarding `COC(=O)N1CCN(Cc2cccc(NC(=O)Nc3ccc(C)nc3)c2F)CC1`, the Potency result was “inactive”.

In the case of `Cc1cnc(-c2cc(N3CCN(C(=O)CCS(C)(=O)=O)CC3)ncc2Cl)c(C)c1`, the Potency entry was “inactive”.

For `NC(=O)c1ccc(N(C(N)=O)c2c(F)cccc2F)nc1-c1ccc(F)cc1F`, the Potency entry was “inactive”.

For the next assay, the system named is C33A. Nature of the assay: Primary qHTS to identify gynecologic anti-cancer compounds using libraries of approved drugs and bioactive compounds (AID 1345084). Also: nearly all actives have a fitted effect of over 55% in size. The note with it: Gynecologic cancer cell panel viability, ATPlite luminescence, 48 h; series mostly up to 57.5 µM. Summed up:
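Five-concentration response, 48 h; readout is ATP-driven luciferase luminescence.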
With `COc1nccc(-c2c(-c3ccc(F)cc3)ncn2C2CCC(O)CC2)n1` (stereo not given), the Potency result is “inactive”.

As for `CNc1nc(Nc2ccc(C(=O)N3CCOCC3)cc2OC)ncc1Cl`, the Potency entry is “inactive”.

On to `O=C1C(c2c(O)[nH]c3ccccc23)=Nc2ccccc21`, for which the Potency entry was “inactive”.

For the molecule `COc1cc(Nc2nc3ccccc3nc2NS(=O)(=O)c2ccc(NC(=O)c3ccc(C)c(OC)c3)cc2)cc(OC)c1`, the Potency result was “inactive”.

Take `COc1ccc(-c2ccc3ncc4c(c3c2)n(-c2ccc(N3CCNCC3)c(C(F)(F)F)c2)c(=O)n4C)cn1`: the Potency is 11.2 µM (active).

As to `NS(=O)(=O)c1cc(Cl)c(Cl)c(S(N)(=O)=O)c1`, the Potency result is “inactive”.

Consider `CNC(=O)c1c(-c2ccc(F)cc2)oc2cc(N(CCO)S(C)(=O)=O)c(C3CC3)cc12`, for which the Potency entry was “inactive”.

Regarding `CC1CCN(c2cc(N3CCN(C)CC3)ccc2NC(=O)c2cc(C#N)c[nH]2)CC1`, the Potency entry is “inactive”.

On to `COc1ccnc(CS(=O)c2nc3ccc(OC(F)F)cc3[nH]2)c1OC` (stereo not given), for which the Potency result was “inactive”.

Regarding `c1cc(OCCN2CCCCC2)cc(-c2n[nH]c3ccc(-c4ncn[nH]4)cc23)c1`, the Potency result is “inactive”.

With `O=C(CO)N1CCC(c2[nH]nc(-c3ccc(Cl)cc3)c2-c2ccncn2)CC1`, the Potency entry was “inactive”.

Take `Cc1ccccc1-n1c(Cn2nc(-c3cccc(O)c3)c3c(N)ncnc32)nc2cccc(C)c2c1=O`: the Potency entry is “inactive”.

Consider `CC(C)(OCc1nn(Cc2ccccc2)c2ccccc12)C(=O)O`, for which the Potency result is “inactive”.

As for `Cc1ccccc1C(C(=O)NC1CCCCC1)N(C(=O)CNc1ccc(C#N)cc1)c1cccc(F)c1` (stereo not given), the Potency entry was “inactive”.

For `COc1nc(C)cnc1NS(=O)(=O)c1cccnc1-c1ccc(-c2nnco2)cc1`, the Potency result was “inactive”.

Regarding `O=C(c1ccc(C(=O)N2CCC(N3CCCC3)CC2)c(Nc2ccccc2)c1)N1CCC(N2CCCC2)CC1`, the Potency entry is “inactive”.

Regarding `CC1=C(C(=O)Nc2cc3cn[nH]c3cc2F)C(c2ccc(C(F)(F)F)cc2)CC(=O)N1` (stereo not given), the Potency result was “inactive”.

As to `c1ccc(CNc2nc(N3CCOc4ccccc43)nc3c2CCCC3)cc1`, the Potency result was “inactive”.

Take `Cn1c(=O)c(-c2c(Cl)cccc2Cl)cc2cnc(Nc3cccc(C(=O)O)c3)nc21`: the Potency result is “inactive”.

Turning to `CCN1C[C@H](C)n2c(c(O)c3c(=O)n(Cc4ccc(F)c(Cl)c4)nc(C(=O)NC)c32)C1=O`, the Potency entry is “inactive”.

For the molecule `COc1ccc(CCC(=O)Nc2nc3ccc(Cl)cc3s2)cc1OC`, the Potency entry was “inactive”.

On to `Cc1cc2c(cc1C1(c3ccc(C(=O)O)cn3)CC1)C(C)(C)CCC2(C)C`, for which the Potency entry is “inactive”.

Regarding `COc1cc2ncnc(Nc3cc(Br)c(O)c(Br)c3)c2cc1OC`, the Potency result is “inactive”.

On to `O=C(O)CCNc1cc(N2CCc3ccccc3CC2)nc(-c2ccccn2)n1`, for which the Potency result is “inactive”.

Take `CN1CCC(COc2cnc(-c3cccc(Cn4nc(-c5cccc(C#N)c5)ccc4=O)c3)nc2)CC1`: the Potency entry was “inactive”.

`C[C@@]1(c2cc(-c3cncnc3)c(F)cc2F)CCSC(N)=N1`: the Potency entry is “inactive”.

Consider `C[C@H](c1ccc(F)cc1CCCC(=O)O)N(c1cc(F)ccc1F)S(=O)(=O)c1ccc(Cl)cc1`, for which the Potency result is “inactive”.

For the molecule `COC(=O)N1CCN(Cc2cccc(NC(=O)Nc3ccc(C)nc3)c2F)CC1`, the Potency entry was “inactive”.

`Cc1cnc(-c2cc(N3CCN(C(=O)CCS(C)(=O)=O)CC3)ncc2Cl)c(C)c1`: the Potency entry was “inactive”.

As for `NC(=O)c1ccc(N(C(N)=O)c2c(F)cccc2F)nc1-c1ccc(F)cc1F`, the Potency result is “inactive”.

The record behind these values is PubChem BioAssay (NCATS).
